# Source: PubChem BioAssay
# Sampled rows, rich in hits. Any-hit rate of the full collection: about 6.8%.
# T cruzi growth-1: T. cruzi intracellular proliferation inhibitors, primary screen, cell-based, beta-gal Tulahuen parasites, NIH3T3 host, luminescence | T. cruzi beta-gal in NIH3T3, GalScreen luminescence, 90 h | inhibition, % at 8.34 µM | hit rate 5.9% among 77,000 | AID 624255, 2012;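 active = mean inhibition above about 93%, with at least 55% of replicates each passing it, limit read from the data, passing the limit was not always enough; inconclusive = only one of those two conditions holds; inactive = neither condition holds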
# C diff HTS: C. difficile growth inhibitors, primary screen, HTS; growth activity, negative = inhibition, % at 16 µg/mL (by protocol); hit rate 0.25% among 86,000; Clostridium difficile clinical isolate growth, OD600, 24 h; hits give low values; AID 1259249, 2017;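 active = mean growth activity at or below -80% and every replicate also at or below -80%; inconclusive = mean at or below -80% but some replicate above -80%; inactive = mean growth activity above -80%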;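 also: 0% = DMSO wells and -100% = levofloxacin 16 µg/mL wells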
# Pf Dd2 growth: P. falciparum Dd2 growth inhibitors, primary screen, SYBR Green fluorescence, single dose replicates; hit rate 2.3% among 94,000; 72 h; hits give low values; AID 1159554, 2015; activity change, % at 10 µM; in the data active = activity change below about -80%; inconclusive = no clear call, values can overlap the other calls
# T cruzi growth-2: T. cruzi intracellular proliferation inhibitors, confirmation, cell-based, NIH3T3 host, beta-gal parasite, luminescence, cherry-pick; shares compounds with T cruzi growth-1; T. cruzi beta-gal in NIH3T3, GalScreen luminescence, 90 h; inhibition, % at 8.35 µM; hit rate 72% among 5,600;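 active = mean replicate inhibition above about 95% and at least 55% of replicates individually reaching it, limit read from the data; inconclusive = only one of the two criteria is met; inactive = neither criterion is met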
# T cruzi growth-3: inhibitors of intracellular T. cruzi replication, confirmation, NIH3T3 host cells, beta-gal parasites, cherry-pick, set 2. hit rate 21% among 5,600. inhibition, % at 2.09 µM. T. cruzi beta-gal in NIH3T3, GalScreen luminescence, 90 h. shares compounds with T cruzi growth-1;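 active = mean inhibition above about 95%, with at least 55% of replicates also reaching it, limit read from the data; inconclusive = meets just one of the two conditions; inactive = meets neither condition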;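 also: plate controls were neutral control median for no effect and positive control median for full effect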
# NIH3T3 tox: cytotoxicity in mouse NIH/3T3 fibroblasts, confirmation, cytotoxicity control for T. cruzi proliferation inhibitor project, cell-based, cherry-pick, single point. shares compounds with T cruzi growth-1. NIH/3T3 viability, CellTiter-Glo ATP luminescence, 90 h. AID 651742, 2012. hit rate 14% among 5,600. cytotoxicity (signal decrease), % at 8.35 µM;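 active = mean signal decrease across replicates above about 35% based on untreated-well scatter, with enough replicates individually passing, limit read from the data; inconclusive = no rule stated though some were filed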;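 also: 0% = median of neutral control wells and 100% = median of positive control wells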
# 3T3 cytotox 2: NIH/3T3 fibroblast cytotoxicity, confirmation, cytotoxicity control, cell-based, cherry-pick, single point, set 2; shares compounds with T cruzi growth-1; NIH/3T3 viability, CellTiter-Glo ATP luminescence, 90 h; inhibition, % at 24.9 µM; hit rate 56% among 5,600; AID 651744, 2012;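 active = mean loss of cell viability signal at or above a set limit, and enough replicates individually reaching it; inconclusive = meets only the mean limit or only the replicate share; inactive = meets neither condition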;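 also: 0% = median of neutral control wells and 100% = median of positive control wells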
# An asterisk follows results filed as active; ? = inconclusive; · = no result shown.
SMILES,T cruzi growth-1,C diff HTS,Pf Dd2 growth,T cruzi growth-2,T cruzi growth-3,NIH3T3 tox,3T3 cytotox 2
C[C@H](CO)N1C[C@H](C)[C@@H](CN(C)CC2CC2)OCCCC[C@H](C)Oc2ccc(NC(=O)c3ccccc3)cc2C1=O,66,-1,-35,·,·,·,·
C[C@@H]1CN([C@H](C)CO)C(=O)c2cc(/C=C/c3ccccc3)cnc2O[C@@H]1CN(C)S(=O)(=O)c1ccc(F)cc1,80*,3,-35,105*,41,17,51*
COc1ccc(CN(C)C[C@H]2OCCCC[C@@H](C)Oc3ccc(NC(=O)Nc4ccc(OC)cc4)cc3C(=O)N([C@H](C)CO)C[C@H]2C)cc1,109*,·,-65,105*,105*,2,104*
C[C@@H]1CN([C@@H](C)CO)C(=O)CCCn2cc(nn2)CO[C@@H]1CN(C)Cc1ccc(C(F)(F)F)cc1,-85,-3,6,·,·,·,·
Cn1cnc(S(=O)(=O)N2C[C@H](O)COC[C@H]3O[C@H](CC(=O)NC4Cc5ccccc5C4)CC[C@@H]32)c1,-42,1,1,·,·,·,·
C[C@H](CO)N1C[C@H](C)[C@@H](CN(C)S(=O)(=O)c2ccc(Cl)cc2)Oc2c(NC(=O)c3nc4ccccc4s3)cccc2C1=O,69,7,-6,·,·,·,·
C[C@@H]1CN([C@@H](C)CO)C(=O)c2cc(NC(=O)CCN3CCOCC3)ccc2O[C@@H]1CN(C)S(=O)(=O)c1cccs1,-98,0,27,·,·,·,·
Cc1ccc(S(=O)(=O)Nc2ccc3c(c2)CC(=O)N([C@H](C)CO)C[C@@H](C)[C@@H](CN(C)CC2CC2)O3)cc1,19,-7,-18,·,·,·,·
O=C(c1cccc(F)c1)N1CCCCN2[C@@H](CO)[C@@H](c3ccc(-c4ccccc4)cc3)[C@@H]2C1,33,48,-58,·,·,·,·
C[C@@H]1CN([C@H](C)CO)C(=O)c2cc(NS(=O)(=O)c3ccc(F)cc3)ccc2O[C@@H](C)CCCCO[C@H]1CN(C)C(=O)C1CCCCC1,?,-7,-61,101*,63,-7,-6
CCCC#Cc1ccc2c(c1)O[C@H](CN(C)Cc1cncnc1)[C@@H](C)CN([C@H](C)CO)S2(=O)=O,86,8,-25,·,·,·,·
O=C(C1CCOCC1)N1CC[C@@H]2[C@H]1c1cc(-c3ccc(F)cc3)ccc1N[C@@H]2CO,105*,-6,4,?,82,-9,23
O=C(CN1CCOCC1)N1CCCCN2[C@@H](CO)[C@@H](c3ccc(/C=C/c4ccccc4)cc3)[C@@H]2C1,105*,2,-10,105*,69,24,105*
Cc1noc(C)c1NC(=O)N(C)C[C@H]1OCCCC[C@@H](C)Oc2ccc(NS(=O)(=O)c3ccc(Cl)cc3)cc2C(=O)N([C@H](C)CO)C[C@@H]1C,-3,-8,-14,·,·,·,·
COCCNC(=O)C[C@H]1CC[C@H]2[C@@H](COC[C@H](O)CN2Cc2cccc(-c3ccncc3)c2)O1,78,8,-7,·,·,·,·
C[C@H](NC(=O)N(C)C[C@@H]1OCc2ccccc2-c2c(n(C)c3ccccc23)C(=O)N([C@H](C)CO)C[C@@H]1C)c1ccccc1,-6,0,?,·,·,·,·
CN(C)C(=O)c1ccc(-c2ccc3c(c2)[C@H]2[C@H](CCN2S(=O)(=O)c2cn(C)cn2)[C@@H](CO)N3)cc1,71,-3,-44,·,·,·,·
Cc1ccc(S(=O)(=O)Nc2ccc3c(c2)C(=O)N([C@H](C)CO)C[C@@H](C)[C@H](CN(C)S(=O)(=O)c2ccc(F)cc2)OCCCC[C@@H](C)O3)cc1,109*,-14,-57,102*,76,6,-17
COCc1cn(CC[C@@H]2CC[C@@H](NC(=O)c3ccncc3)[C@H](CO)O2)nn1,1,·,-2,·,·,·,·
C[C@H](CO)N1C[C@H](C)[C@@H](CN(C)S(=O)(=O)c2ccccc2)OCCCC[C@H](C)Oc2ccc(NS(=O)(=O)c3ccc(Cl)cc3)cc2C1=O,114*,-7,-4,101*,67,30,9
Cn1cnc(CCNC(=O)C[C@@H]2CC[C@@H]3[C@H](COC[C@@H](O)CN3C(=O)Nc3ccc(C(F)(F)F)cc3)O2)c1,11,18,-26,·,·,·,·
C[C@@H]1CCCCO[C@@H](CN(C)C(=O)Nc2ccc(F)cc2)[C@@H](C)CN([C@H](C)CO)C(=O)c2cc(NC(=O)Nc3ccc(C(F)(F)F)cc3)ccc2O1,91,5,13,·,·,·,·
CN(C)CC(=O)N1CC[C@@H]2[C@H]1c1cc(-c3ccccc3F)ccc1N(C)[C@@H]2CO,113*,-1,-16,102*,19,-8,24*
Cc1noc(C)c1NC(=O)Nc1ccc2c(c1)C(=O)N([C@@H](C)CO)C[C@@H](C)[C@H](CN(C)C(=O)Nc1ccc(C(F)(F)F)cc1)O2,32,-1,16,·,·,·,·
O=C(c1ccccc1F)N1CC2(C1)[C@@H](c1ccccc1)[C@@H](CO)N2CC1CCCC1,·,6,-40,·,·,·,·
SMILES,T cruzi growth-1,C diff HTS,Pf Dd2 growth,T cruzi growth-2,T cruzi growth-3,NIH3T3 tox,3T3 cytotox 2
COc1ccc2c3c([nH]c2c1)[C@@H](CO)N(CC1CC1)CC31CN(Cc2cc(F)ccc2F)C1,·,10,-10,·,·,·,·
C[C@H](CO)N1C[C@H](C)[C@H](CN(C)Cc2ccc(Oc3ccccc3)cc2)Oc2c(NC(=O)Nc3ccc(C(F)(F)F)cc3)cccc2C1=O,122*,22,-50,103*,108*,8,106*
C[C@H](CO)N1C[C@H](C)[C@@H](CN(C)C(=O)NC2CCCCC2)Oc2c(NC(=O)c3cnccn3)cccc2C1=O,56,4,14,·,·,·,·
CCC(=O)Nc1ccc2c(c1)OC[C@H](C)N(C(=O)COC)C[C@@H](C)[C@@H](OC)CN(C)C2=O,20,1,17,·,·,·,·
CCC(=O)Nc1ccc2c(c1)OC[C@@H](C)N(C(=O)Cc1cccnc1)C[C@@H](C)[C@H](OC)CN(C)C2=O,21,·,17,·,·,·,·
CCCC#Cc1ccc2c(c1)O[C@@H](CN(C)Cc1cccnc1)[C@H](C)CN([C@H](C)CO)S2(=O)=O,119*,6,-42,97*,96*,45*,105*
C[C@H]1CN([C@@H](C)CO)C(=O)c2cc(C#Cc3cccc(F)c3)cnc2O[C@@H]1CN(C)C(=O)C1CCCCC1,114*,·,-89*,113*,66,5,76*
C[C@H](CO)N1C[C@H](C)[C@@H](CN(C)C(=O)C2CCCCC2)Oc2ncc(/C=C/c3ccccc3)cc2C1=O,113*,-10,-89*,112*,68,-41,1
CN1C(=O)CS(=O)(=O)C1c1ccccc1 (stereo not drawn),·,-3,·,·,·,·,·
